The full ranking holds about 18,000 sequences; the median of “log2 normalized intensity” is about 0.39, and the highest 2% start at about 6.6. The sample as a whole holds a higher share of the highest values than the screen did.

In the experiment the target is T1, HNF4alpha2 (COS-7 nuclear extract) (Homo sapiens, UniProt P41235 1-474).
T1 sequence: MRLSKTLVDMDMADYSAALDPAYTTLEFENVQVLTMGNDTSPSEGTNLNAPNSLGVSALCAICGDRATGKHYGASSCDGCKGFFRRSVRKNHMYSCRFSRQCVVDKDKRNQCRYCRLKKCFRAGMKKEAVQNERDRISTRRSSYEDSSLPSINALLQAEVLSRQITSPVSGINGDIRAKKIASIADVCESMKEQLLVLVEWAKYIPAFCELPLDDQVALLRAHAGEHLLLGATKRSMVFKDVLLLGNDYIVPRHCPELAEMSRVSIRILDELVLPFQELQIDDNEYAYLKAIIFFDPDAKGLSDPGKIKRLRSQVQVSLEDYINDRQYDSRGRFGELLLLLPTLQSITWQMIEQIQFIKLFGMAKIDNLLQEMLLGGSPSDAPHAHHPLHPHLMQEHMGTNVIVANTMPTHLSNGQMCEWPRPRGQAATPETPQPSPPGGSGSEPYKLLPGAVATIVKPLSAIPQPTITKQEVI
Put plainly: protein-binding microarray; COS-7 nuclear extract on double-stranded Agilent 4x180k PBM; binding buffer, salt, pH and temperature not given in the material; high values mean tight binding. The following applies: chain copies: 2; label: 3' end of strand 1 on the slide; dsDNA, one strand shown. An outline of the steps: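 Double-stranded oligonucleotides of ~60 nt, representing ~44,000 test sequences in quadruplicate, made up a custom Agilent SurePrint G3 4x180k array. Nuclear extracts from COS-7 cells transiently transfected by CaPO4 with a human HNF4α isoform expression vector were applied, and bound HNF4α was imaged at 2-µm resolution on an Agilent G2565CA scanner. Binding signal refers to the background-corrected, normalized gProcessedSignal output of Agilent software.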
For the sequence “ATTCATTCCCTAAGATTCTGGTCAAAGGTCGCCTAGGGAGATTAGAGTATCGGTCGA”, the binding signal was 7.3 log2 normalized intensity.

For the sequence “TACAGAATTCTCATGGAGGACTTTGGCCTTGCCTAGGGAGATTAGAGTATCGGTCGA”, the binding signal was 7.11 log2 normalized intensity.

Take “GACCTTTGAACACCACAAGTTTGAACTGCAGCCTAGGGAGATTAGAGTATCGGTCGA”: the binding signal came to 5.05 log2 normalized intensity.

As to “CCATTCTTGAGGACAGGCCAAATCCAGTAAGCCTAGGGAGATTAGAGTATCGGTCGA”, the binding signal is -0.994 log2 normalized intensity.

As for “AAAGTCTTTCTCTTTCAAGATAACAAGGCAGCCTAGGGAGATTAGAGTATCGGTCGA”, the binding signal came to 1.37 log2 normalized intensity.

Turning to “GCCCCTGGCTGGGCCCTGACCTCAAGTGACGCCTAGGGAGATTAGAGTATCGGTCGA”, the binding signal was found to be 1.91 log2 normalized intensity.

As to “ACTTTGACCTTGTTTTCAATGACTACCTGTGCCTAGGGAGATTAGAGTATCGGTCGA”, the binding signal is 1.84 log2 normalized intensity.

Consider “GAGTAGGTTCTCAGCTGACATTGGTGGAATGCCTAGGGAGATTAGAGTATCGGTCGA”, for which the binding signal worked out at 1.36 log2 normalized intensity.

In the case of “CTCGAGGTGGACTTTCCCCCCTCACACTTTGCCTAGGGAGATTAGAGTATCGGTCGA”, the binding signal was determined as 5.25 log2 normalized intensity.

For the sequence “ACCTTTGACCTGGTACTATGACCTTTCACCGCCTAGGGAGATTAGAGTATCGGTCGA”, the binding signal came to 7.01 log2 normalized intensity.

Regarding “CACTGGGCTGATGACCTTTGACTGAGATGGGCCTAGGGAGATTAGAGTATCGGTCGA”, the binding signal was 5.32 log2 normalized intensity.

On to “TTGGTCTGCTGAGTCTCATGATTAGATTGAGCCTAGGGAGATTAGAGTATCGGTCGA”, for which the binding signal was 0.746 log2 normalized intensity.

Take “TAAGTCACTGGGCTGATGACCTTTGACTGAGCCTAGGGAGATTAGAGTATCGGTCGA”: the binding signal turned out to be 7.08 log2 normalized intensity.

With “CTGCAAAGAAGTCAAACTTTGGACCCACTGGCCTAGGGAGATTAGAGTATCGGTCGA”, the binding signal is 5.97 log2 normalized intensity.

For “CGGGTCAGCAGGGCACCGCCTCCACACCCCGCCTAGGGAGATTAGAGTATCGGTCGA”, the binding signal was determined as 1.59 log2 normalized intensity.

Regarding “GGAAACTCCATTTCCTTCTAGCTCCCCAATGCCTAGGGAGATTAGAGTATCGGTCGA”, the binding signal stood at 3.53 log2 normalized intensity.

For the sequence “CTCAGGTCAGGGAAGACTGATAAGAAAACTGCCTAGGGAGATTAGAGTATCGGTCGA”, the binding signal came out at -0.891 log2 normalized intensity.

As for “CTGGCAGCACCTGAAGAATTTGGACTTTGCGCCTAGGGAGATTAGAGTATCGGTCGA”, the binding signal was 7.7 log2 normalized intensity.

In the case of “GGAGCCCCCTGGGGGAGGTTTCCTGCTGTCGCCTAGGGAGATTAGAGTATCGGTCGA”, the binding signal is -0.946 log2 normalized intensity.

For “TGCTGGAGATGAGGCTCAGACCTGACCTTTGCCTAGGGAGATTAGAGTATCGGTCGA”, the binding signal turned out to be 6.49 log2 normalized intensity.

Consider “TCATTGATGAGTGACCTTTGACCTCAGAGAGCCTAGGGAGATTAGAGTATCGGTCGA”, for which the binding signal is 9.89 log2 normalized intensity.

Consider “CCCTCCTTAAGACCTAGATGGAATGTTGTGGCCTAGGGAGATTAGAGTATCGGTCGA”, for which the binding signal stood at 1.29 log2 normalized intensity.

“GGACTTCGAATGGTATGCTAGAGTACTTGGGCCTAGGGAGATTAGAGTATCGGTCGA”: the binding signal stood at 1.23 log2 normalized intensity.

Turning to “ATAATTCAGTTTCATTGCACTTTGCCCTCTGCCTAGGGAGATTAGAGTATCGGTCGA”, the binding signal amounted to 8.65 log2 normalized intensity.

Consider “CTCTGAGATTCGGTGAGGGATTGTTTAGGTGCCTAGGGAGATTAGAGTATCGGTCGA”, for which the binding signal stood at 0.957 log2 normalized intensity.

Consider “GAATTTCATTTTGCTCTTTGTTCAGATACAGCCTAGGGAGATTAGAGTATCGGTCGA”, for which the binding signal is 1.33 log2 normalized intensity.

Turning to “ATGTTAGTCTTGAGTCCCAAAGTCCAAAGGGCCTAGGGAGATTAGAGTATCGGTCGA”, the binding signal was determined as 5.42 log2 normalized intensity.

For “CCCTCCTCCTTTTTTTCCCCTCCCTCAGCTGCCTAGGGAGATTAGAGTATCGGTCGA”, the binding signal was 3.64 log2 normalized intensity.

For the sequence “GAAAAAGCTGACGCCCCACCCCCTCCACCCGCCTAGGGAGATTAGAGTATCGGTCGA”, the binding signal is 6.44 log2 normalized intensity.

In the case of “TGCTTGGAATGCTATTTGCATTGACACAACGCCTAGGGAGATTAGAGTATCGGTCGA”, the binding signal worked out at 0.296 log2 normalized intensity.

For “TAACTATGGTCACGCGGCCAAAATGTTCAGGCCTAGGGAGATTAGAGTATCGGTCGA”, the binding signal was found to be 0.22 log2 normalized intensity.

With “CCCATCCGCAGTGGGAGAGCAAGGGTCAAGGCCTAGGGAGATTAGAGTATCGGTCGA”, the binding signal was 3.57 log2 normalized intensity.

“GTTCTATGGGATGACCTTTGAGCAATAGGAGCCTAGGGAGATTAGAGTATCGGTCGA”: the binding signal came out at 5.15 log2 normalized intensity.

As to “ATTTGAGGGTGACACTGCTCTCTCCAGGGGGCCTAGGGAGATTAGAGTATCGGTCGA”, the binding signal came out at -0.738 log2 normalized intensity.

On to “ACCTTTAGCACCGTAAGAGAGTATTTCCCAGCCTAGGGAGATTAGAGTATCGGTCGA”, for which the binding signal came out at 1.13 log2 normalized intensity.

As to “TTGGACTTTGGTCATCCTTTACTTTCCCAAGCCTAGGGAGATTAGAGTATCGGTCGA”, the binding signal worked out at 5.18 log2 normalized intensity.

For “TCATCGCACCGGCAGGGGAGAACTTCCTCCGCCTAGGGAGATTAGAGTATCGGTCGA”, the binding signal is -0.988 log2 normalized intensity.

In the case of “GTCAAAACTTTGTTTGAGTTCCAAAGTCCAGCCTAGGGAGATTAGAGTATCGGTCGA”, the binding signal stood at 6.99 log2 normalized intensity.

Take “AGTTATATCTTACCTCCTTCTCCCCCATGCGCCTAGGGAGATTAGAGTATCGGTCGA”: the binding signal was 4.87 log2 normalized intensity.

As to “AGAATGAGACCTGCTAGGCTGCATTCTCTGGCCTAGGGAGATTAGAGTATCGGTCGA”, the binding signal worked out at -0.977 log2 normalized intensity.

As for “CTGGCAAAGCCATGAAGCAATTCTGAGCCCGCCTAGGGAGATTAGAGTATCGGTCGA”, the binding signal is -0.972 log2 normalized intensity.

For the sequence “CAGTTATCAGACAGAGGAATTCAGCAGGATGCCTAGGGAGATTAGAGTATCGGTCGA”, the binding signal turned out to be -0.611 log2 normalized intensity.

As to “CCTTGGGTCTGTAATCTCACAACTCAGAAGGCCTAGGGAGATTAGAGTATCGGTCGA”, the binding signal was 0.23 log2 normalized intensity.

Regarding “GGTATGTTTGTGATATTGTGAAATATATATGCCTAGGGAGATTAGAGTATCGGTCGA”, the binding signal is 2.03 log2 normalized intensity.

For the sequence “CTACAGGTATGCCTTTGAAGAGTACAGCCTGCCTAGGGAGATTAGAGTATCGGTCGA”, the binding signal amounted to -0.571 log2 normalized intensity.

As for “ACATCAGAAGTTGGACTTTGTACATTCCAAGCCTAGGGAGATTAGAGTATCGGTCGA”, the binding signal was 7.69 log2 normalized intensity.

As to “CCTGACCCCCAGTGGAATGTGCCCTTTGACGCCTAGGGAGATTAGAGTATCGGTCGA”, the binding signal was 4.95 log2 normalized intensity.

On to “TGAGACATTTTGTCTTTTCTCCCCTGACTAGCCTAGGGAGATTAGAGTATCGGTCGA”, for which the binding signal came to 2.63 log2 normalized intensity.

As for “TTTTCAACATATACTTTGAACTTGTTTTTTGCCTAGGGAGATTAGAGTATCGGTCGA”, the binding signal was 2.27 log2 normalized intensity.

“GTGGACTTTGCCTGCCCATCCCGTGGACTCGCCTAGGGAGATTAGAGTATCGGTCGA”: the binding signal was 3.88 log2 normalized intensity.

“GGGTCATGCTGGTCTCCTTGCCCCACCCCCGCCTAGGGAGATTAGAGTATCGGTCGA”: the binding signal is 5.55 log2 normalized intensity.

As to “AGTGAAGGTTCAGTGAAGTAGTGTGTATGAGCCTAGGGAGATTAGAGTATCGGTCGA”, the binding signal worked out at 2.27 log2 normalized intensity.

These data come from paper PMC10726135, “HNF4α isoforms regulate the circadian balance between carbohydrate and lipid metabolism in the liver”.
